Laboratory results from the supplement of paper PMC12494721.
Counter-ions that a name gives are not always drawn.

Experiments:
Conditions in all cases: incubation time: 27 h, anaerobic, 37 °C;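 for the amine columns active = adjusted P below 0.05 in both replicates with a change the same way and a mean fold change under 0.8 or over 1.25; inactive = the rest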
[1] = test system: Clostridium sporogenes DSM 1664; experiment: growth (OD595) fold change vs plate DMSO controls (fold change (ratio)); higher = more growth
Procedure, shortened: (§1)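 To obtain OD, 595 nm absorbance readings were blank-subtracted, corrected for compound background using 20 µM compound solutions in water, and multiplied by a calibration factor of 5. They came from 96-well mGAM cultures grown anaerobically for 27 h at 37 °C and shaken before reading. Growth is the fold change relative to the median of plate DMSO controls. Two biological replicates were averaged, and fold changes above 1.5 were set to NA.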

Escherichia coli IAI1 [2] = experiment: as above
Procedure, shortened: as §1

[3] = test system: Klebsiella aerogenes DSM 30053; experiment: as above
Procedure, shortened: as §1

[4] = test system: Ruminococcus gnavus DSM 108212; experiment: as above
Procedure, shortened: as §1

[5] = test system: Klebsiella aerogenes DSM 30053; experiment: fold change of Histamine concentration vs plate DMSO controls (fold change (ratio)); higher = more amine produced, active = hit call of the paper (significant change in both replicates, either direction)
Procedure, shortened: (§2)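 Extracts of whole anaerobic mGAM cultures were analysed for amines by LC–triple-quadrupole MS with dynamic MRM and external calibration curves, with drift corrected within batch. Four gut strains were grown at 37 °C for 27 h in 80 µL wells with compounds at 20 µM final, sweeteners at 50 µM final. Each value expresses fold change over plate DMSO controls. The average of 2 biological replicates is shown.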

[6] = test system: Clostridium sporogenes DSM 1664; experiment: fold change of Tryptamine concentration vs plate DMSO controls (fold change (ratio)); higher = more amine produced, active = hit call of the paper (significant change in both replicates, either direction)
Procedure, shortened: as §2

[7] = test system: Ruminococcus gnavus DSM 108212; experiment: as above
Procedure, shortened: as §2

Escherichia coli IAI1 [8] = experiment: fold change of Putrescine concentration vs plate DMSO controls (fold change (ratio)); higher = more amine produced, active = hit call of the paper (significant change in both replicates, either direction)
Procedure, shortened: as §2

[9] = test system: Klebsiella aerogenes DSM 30053; experiment: as above
Procedure, shortened: as §2

Escherichia coli IAI1 [10] = experiment: fold change of Cadaverine concentration vs plate DMSO controls (fold change (ratio)); higher = more amine produced, active = hit call of the paper (significant change in both replicates, either direction)
Procedure, shortened: as §2

[11] = test system: Klebsiella aerogenes DSM 30053; experiment: as above
Procedure, shortened: as §2

[12] = test system: Ruminococcus gnavus DSM 108212; experiment: fold change of 2-Phenylethylamine concentration vs plate DMSO controls (fold change (ratio)); higher = more amine produced, active = hit call of the paper (significant change in both replicates, either direction)
Procedure, shortened: as §2

Compound	growth [1]	growth (Escherichia coli IAI1 [2])	growth [3]	growth [4]	fold change of Histamine concentration [5]	fold change of Tryptamine concentration [6]	fold change of Tryptamine concentration [7]	fold change of Putrescine concentration (Escherichia coli IAI1 [8])	fold change of Putrescine concentration [9]	fold change of Cadaverine concentration (Escherichia coli IAI1 [10])	fold change of Cadaverine concentration [11]	fold change of 2-Phenylethylamine concentration [12]
NNC(=O)c1ccncc1 [Isoniazid] (20 µM)	1.22	1.01	0.936	0.727	1.03 (inactive)	1.05 (inactive)	0.851 (inactive)	1.03 (inactive)	0.991 (inactive)	1.01 (inactive)	0.988 (inactive)	0.844 (inactive)
COc1ccc(C2C(=O)c3ccccc3C2=O)cc1 [Anisindione] (20 µM)	0.917	0.951	0.965	1.04	1.03 (inactive)	0.976 (inactive)	0.994 (inactive)	0.953 (inactive)	1 (inactive)	0.994 (inactive)	0.991 (inactive)	0.951 (inactive)
Nc1ccccc1S(N)(=O)=O [o-Sulfanilamide] (20 µM)	0.883	1.01	1.01	1	1.02 (inactive)	0.958 (inactive)	0.928 (inactive)	1.03 (inactive)	1.01 (inactive)	1 (inactive)	1 (inactive)	0.905 (inactive)
CC(=O)O[C@H]1C[C@@H]2CC[C@@H]3[C@H](CC[C@@]4(C)[C@H]3C[C@H]([N+]3(C)CCCCC3)[C@@H]4OC(C)=O)[C@@]2(C)C[C@@H]1N1CCCCC1 [Vecuronium bromide] (20 µM)	0.99	0.99	1.01	0.872	1.04 (inactive)	1.01 (inactive)	0.967 (inactive)	0.872 (inactive)	1 (inactive)	0.992 (inactive)	0.992 (inactive)	1.03 (inactive)
COc1ccc(-c2noc(CC(=O)O)c2-c2ccc(OC)cc2)cc1 [Mofezolac] (20 µM)	0.876	1.01	1	1.21	1.05 (inactive)	0.988 (inactive)	0.979 (inactive)	1.03 (inactive)	1 (inactive)	0.987 (inactive)	0.993 (inactive)	0.96 (inactive)
C[C@H]1C[C@@H]2[C@H]([C@@H](O)C[C@@]3(C)[C@H]2CC[C@]3(O)C(=O)CO)[C@@]2(C)C=CC(=O)C=C12 [Methylprednisolone, 6-alpha] (20 µM)	0.939	0.956	1.01	0.836	0.992 (inactive)	1.03 (inactive)	1.01 (inactive)	0.991 (inactive)	1.05 (inactive)	1.03 (inactive)	1.04 (inactive)	1.03 (inactive)
C[C@]12CC[C@@H]3c4ccc(O)cc4CC[C@H]3[C@@H]1C[C@@H](O)[C@@H]2O [Estriol] (20 µM)	1.12	0.963	1.17	1.15	0.888 (inactive)	1.01 (inactive)	0.936 (inactive)	0.991 (inactive)	0.993 (inactive)	1.02 (inactive)	1.02 (inactive)	0.884 (inactive)
Nc1nc(Cl)nc2c1ncn2[C@H]1C[C@H](O)[C@@H](CO)O1 [Cladribine] (20 µM)	0.964	0.974	1.06	0.893	0.841 (inactive)	1.06 (inactive)	0.925 (inactive)	0.684 (inactive)	0.984 (inactive)	0.934 (inactive)	1.02 (inactive)	0.957 (inactive)
CN(C(=O)C(Cl)Cl)c1ccc(OC(=O)c2ccco2)cc1 [Diloxanide furoate] (20 µM)	1.1	0.998	1.01	0.993	1 (inactive)	0.918 (inactive)	0.915 (inactive)	1.02 (inactive)	1 (inactive)	0.973 (inactive)	0.997 (inactive)	0.979 (inactive)
N=C(N=C(N)N)N1CCOCC1 [Moroxidine hydrochloride] (20 µM)	0.931	1.05	1	1.39	1.11 (inactive)	0.987 (inactive)	1.18 (inactive)	0.989 (inactive)	1.06 (inactive)	0.916 (inactive)	1.09 (inactive)	1.34 (active)
CN1CCCN=C1/C=C/c1cccs1 [Pyrantel tartrate] (20 µM)	1.14	1.04	1.1	1.04	0.952 (inactive)	1.02 (inactive)	1.08 (inactive)	1.04 (inactive)	1 (inactive)	1.03 (inactive)	1.02 (inactive)	1.01 (inactive)
CCC(NC(C)C)C(O)c1ccc(O)c(O)c1 (stereo unspecified) [Isoetharine mesylate salt] (20 µM)	1.13	1.06	0.99	0.992	1 (inactive)	0.966 (inactive)	0.977 (inactive)	1.11 (inactive)	0.995 (inactive)	0.987 (inactive)	0.994 (inactive)	0.92 (inactive)
CCN(CC)C(=O)/C(C#N)=C/c1cc(O)c(O)c([N+](=O)[O-])c1 [Entacapone] (20 µM)	0.868	0.974	1.06	1.07	1.01 (inactive)	0.961 (inactive)	0.929 (inactive)	0.993 (inactive)	1.03 (inactive)	0.977 (inactive)	0.995 (inactive)	0.896 (inactive)
CC(C)(C)NCC(O)c1cc(O)cc(O)c1 (stereo unspecified) [Terbutaline hemisulfate] (20 µM)	0.98	1.02	1.05	1.11	1.02 (inactive)	1.05 (inactive)	1.06 (inactive)	1.05 (inactive)	0.985 (inactive)	0.932 (inactive)	0.993 (inactive)	1.06 (inactive)
CO/N=C(\C(=O)N[C@@H]1C(=O)N2C(C(=O)[O-])=C(C[n+]3cccc4c3CCC4)CS[C@H]12)c1csc(N)n1 [Cefpirome sulfate] (20 µM)	0.00168	0.00447	0.0713	0.108	0.122 (active)	0.0112 (active)	0.0828 (active)	0.213 (active)	0.347 (active)	0.645 (inactive)	1.09 (inactive)	0.0627 (active)
CC(=O)Nc1ccc(OC(=O)c2ccccc2O)cc1 [Acetaminosalol] (20 µM)	0.904	0.977	0.996	0.994	0.933 (inactive)	1.06 (inactive)	0.928 (inactive)	1.01 (inactive)	1.01 (inactive)	1 (inactive)	0.999 (inactive)	0.917 (inactive)
CN(C)CCc1c[nH]c2ccc(C[C@H]3COC(=O)N3)cc12 [Zolmitriptan] (20 µM)	1.04	1.06	1.01	0.975	1.01 (inactive)	1.04 (inactive)	1.04 (inactive)	1.01 (inactive)	1.01 (inactive)	1.01 (inactive)	0.993 (inactive)	1.06 (inactive)
CCOC(N)=O [Urethane] (20 µM)	0.952	1.05	1.04	1.08	1.03 (inactive)	0.944 (inactive)	0.961 (inactive)	1.02 (inactive)	1.05 (inactive)	1.03 (inactive)	1.03 (inactive)	0.926 (inactive)
CCCNCC(O)COc1ccccc1C(=O)CCc1ccccc1 (stereo unspecified) [Propafenone hydrochloride] (20 µM)	1.01	0.96	1.12	0.759	0.848 (inactive)	1.01 (inactive)	1.03 (inactive)	0.987 (inactive)	0.99 (inactive)	1.05 (inactive)	1.02 (inactive)	1.06 (inactive)
Cc1ccccc1C(=O)Nc1ccc(C(=O)N2CCCC(O)c3cc(Cl)ccc32)c(C)c1 (stereo unspecified) [Tolvaptan] (20 µM)	1.16	0.991	0.985	1.06	1.05 (inactive)	0.919 (inactive)	0.964 (inactive)	0.955 (inactive)	1.01 (inactive)	0.995 (inactive)	1 (inactive)	0.924 (inactive)
CC(C)CC(=O)N[C@H](C(=O)N[C@H](C(=O)N[C@@H](CC(C)C)[C@@H](O)CC(=O)N[C@@H](C)C(=O)N[C@@H](CC(C)C)[C@@H](O)CC(=O)O)C(C)C)C(C)C [Pepstatin A] (20 µM)	1.1	1	1	1.06	1.02 (inactive)	1.06 (inactive)	1.05 (inactive)	0.953 (inactive)	1.01 (inactive)	0.961 (inactive)	0.999 (inactive)	1.06 (inactive)
NC(N)=Nc1nc(CSCCN/C=N/S(=O)(=O)c2ccc(Br)cc2)cs1 [Ebrotidine] (20 µM)	1.02	1.02	0.989	1.02	1.03 (inactive)	0.91 (inactive)	0.836 (inactive)	0.974 (inactive)	0.991 (inactive)	1.06 (inactive)	1.01 (inactive)	0.887 (inactive)
CC(N)CCCC(C)(C)O (stereo unspecified) [Heptaminol hydrochloride] (20 µM)	1.01	1.1	0.998	1.12	0.999 (inactive)	0.988 (inactive)	1.01 (inactive)	1.05 (inactive)	1 (inactive)	1.04 (inactive)	0.994 (inactive)	1.05 (inactive)
